Test results from PubChem BioAssay (NCI).
The panel holds about 83,000 compounds, 20% with a hit somewhere; the sample as a whole holds those more often.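 Compound tested at a single concentration for 48 hours in 96-well plates; a percent growth value below 10 was scored as active.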 Active and inactive are the calls of the source.

Tests used:
Assay in all cases: NCI-60 one-dose screen, 48 h (100 = growth as untreated, 0 = no growth, -100 = all killed)
Details in all cases: 10 µM unless noted
NCI-H23 lung = tested on: NCI-H23 lung
NCI-H226 lung = tested on: NCI-H226 lung
NCI-H322M lung = tested on: NCI-H322M lung
HOP-62 NSCLC = tested on: HOP-62 NSCLC
NCI-H460 lung = tested on: NCI-H460 lung
HOP-92 NSCLC = tested on: HOP-92 NSCLC
A549/ATCC NSCLC = tested on: A549/ATCC NSCLC
786-0 renal = tested on: 786-0 renal
COLO 205 colon = tested on: COLO 205 colon
DU-145 prostate = tested on: DU-145 prostate
K-562 leukemia = tested on: K-562 leukemia
MALME-3M melanoma = tested on: MALME-3M melanoma
MDA-MB-231 breast = tested on: MDA-MB-231 breast
RXF 393 renal = tested on: RXF 393 renal
SF-268 CNS = tested on: SF-268 CNS
SF-295 CNS = tested on: SF-295 CNS
SF-539 CNS = tested on: SF-539 CNS
UACC-257 melanoma = tested on: UACC-257 melanoma
M14 melanoma = tested on: M14 melanoma
NCI-H522 lung = tested on: NCI-H522 lung

Measured: growth

O=NN1CCCCC1
inactive: NCI-H23 lung 104% | NCI-H226 lung 109% | NCI-H322M lung 128% | HOP-62 NSCLC 102% | NCI-H460 lung 116% | HOP-92 NSCLC 110% | A549/ATCC NSCLC 102% | 786-0 renal 103% | COLO 205 colon 107% | DU-145 prostate 107% | K-562 leukemia 121% | MALME-3M melanoma 120% | MDA-MB-231 breast 95.9% | RXF 393 renal 118% | SF-268 CNS 96.1% | SF-295 CNS 119% | SF-539 CNS 91.8% | UACC-257 melanoma 97.8% | M14 melanoma 103%

OCCN=Cc1c[nH]c2ccccc12
inactive: NCI-H23 lung 91.6% | NCI-H226 lung 83.5% | NCI-H322M lung 102% | HOP-62 NSCLC 85.1% | NCI-H460 lung 103% | NCI-H522 lung 95.2% | A549/ATCC NSCLC 95.2% | 786-0 renal 95.7% | COLO 205 colon 112% | DU-145 prostate 114% | MALME-3M melanoma 104% | MDA-MB-231 breast 68.6% | RXF 393 renal 118% | SF-268 CNS 107% | SF-295 CNS 89.9% | SF-539 CNS 99.4% | UACC-257 melanoma 110% | M14 melanoma 97.3%

Cc1cc(C(C)(C)C)ccc1O
inactive: NCI-H23 lung 90.9% | NCI-H226 lung 92.2% | NCI-H322M lung 104% | HOP-62 NSCLC 102% | NCI-H460 lung 105% | HOP-92 NSCLC 94.4% | A549/ATCC NSCLC 104% | 786-0 renal 111% | COLO 205 colon 107% | DU-145 prostate 104% | K-562 leukemia 103% | MALME-3M melanoma 104% | MDA-MB-231 breast 118% | RXF 393 renal 102% | SF-268 CNS 97.3% | SF-295 CNS 110% | SF-539 CNS 111% | UACC-257 melanoma 100% | M14 melanoma 102%

CCCC(C)SP(=S)(SC(C)CCC)SC(C)CCC (stereo unspecified)
inactive: NCI-H23 lung 95.5% | NCI-H226 lung 88.8% | NCI-H322M lung 101% | HOP-62 NSCLC 101% | NCI-H460 lung 98.9% | HOP-92 NSCLC 94.7% | NCI-H522 lung 90.9% | 786-0 renal 98.9% | COLO 205 colon 98.6% | DU-145 prostate 108% | K-562 leukemia 112% | MALME-3M melanoma 87.6% | MDA-MB-231 breast 113% | RXF 393 renal 95.5% | SF-268 CNS 104% | SF-295 CNS 101% | SF-539 CNS 103% | M14 melanoma 94.4%

C=CC[PH+](c1ccccc1)c1ccccc1.C=CC[PH+](c1ccccc1)c1ccccc1.[Pt+2].[S-]c1ncccn1.[S-]c1ncccn1
active: NCI-H226 lung 3.04% | HOP-92 NSCLC -7.37% | COLO 205 colon -11.5% | K-562 leukemia 5% | MALME-3M melanoma -10.8% | MDA-MB-231 breast 7.07% | RXF 393 renal -77.6% | M14 melanoma 1.19%
inactive: NCI-H23 lung 36.6% | NCI-H322M lung 85.1% | HOP-62 NSCLC 90.3% | NCI-H460 lung 91.6% | A549/ATCC NSCLC 71.4% | 786-0 renal 19.6% | DU-145 prostate 35.5% | SF-268 CNS 87.4% | SF-295 CNS 84.2% | SF-539 CNS 60.2% | UACC-257 melanoma 66.7%

COc1c(O)cc2c(c1OC)-c1ccc(SC)c(=O)cc1C(NC(C)=O)CC2 (stereo unspecified)
inactive: NCI-H23 lung 21.4% | NCI-H226 lung 23.1% | NCI-H322M lung 41.1% | HOP-62 NSCLC 22.2% | A549/ATCC NSCLC 46.4% | 786-0 renal 19.1% | MALME-3M melanoma 39.9% | RXF 393 renal 20.3% | SF-268 CNS 29.7% | UACC-257 melanoma 20.1%
active: NCI-H460 lung 3% | COLO 205 colon -44.6% | DU-145 prostate -28.7% | K-562 leukemia -24.9% | MDA-MB-231 breast 2.58% | SF-295 CNS 9.18% | SF-539 CNS -15%

N#CCC(=O)c1ccccc1
inactive: NCI-H23 lung 97.7% | NCI-H226 lung 97.9% | NCI-H322M lung 96.6% | HOP-62 NSCLC 101% | NCI-H460 lung 96.9% | HOP-92 NSCLC 86.8% | 786-0 renal 107% | COLO 205 colon 101% | DU-145 prostate 98.5% | K-562 leukemia 84.5% | MALME-3M melanoma 102% | MDA-MB-231 breast 104% | RXF 393 renal 108% | SF-268 CNS 94.1% | SF-295 CNS 101% | SF-539 CNS 111% | M14 melanoma 111%

C/C(=C\c1ccn(-c2ccc(N)cc2F)n1)[C@@H]1C[C@@H]2O[C@]2(C)CCC[C@H](C)[C@H](O)[C@@H](C)C(=O)C(C)(C)[C@@H](O)CC(=O)O1
active: COLO 205 colon -5.18% | DU-145 prostate -19.4% | RXF 393 renal -7.39% | SF-295 CNS 8.62% | SF-539 CNS -4.08% | M14 melanoma -5.99%
inactive: NCI-H23 lung 25.2% | NCI-H226 lung 35.6% | NCI-H322M lung 15.5% | HOP-62 NSCLC 36.4% | NCI-H460 lung 11% | HOP-92 NSCLC 49% | A549/ATCC NSCLC 22.5% | 786-0 renal 18.1% | K-562 leukemia 11.8% | MALME-3M melanoma 30.9% | MDA-MB-231 breast 20.8% | SF-268 CNS 29.7% | UACC-257 melanoma 56.3%
